{"source": "the OligoGym collection"}
{"biological_target": "GRK1", "test": "pooled miR-30 sensor sort-seq; sequence = guide strand", "settings": "shRNA"}
{"sequence": "TAGACAGTTTTGGAGTCTGGGA", "sensor-assay potency score (higher = more potent)": -1.3}
{"sequence": "TTAAACTTCGCCACTATCCCCT", "sensor-assay potency score (higher = more potent)": 0.34}
{"sequence": "TTGTCGCAGGTCTCATCTCTGA", "sensor-assay potency score (higher = more potent)": -1.13}
{"sequence": "TAAACTTCGCCACTATCCCCTC", "sensor-assay potency score (higher = more potent)": -0.678}
{"sequence": "TAGTCCTCGATGTCTTTCCAGA", "sensor-assay potency score (higher = more potent)": -1.36}
{"sequence": "TTTGCGTAGACAGTTTTGGAGT", "sensor-assay potency score (higher = more potent)": -0.657}
{"sequence": "TTGTCCAGCAGCACGTTCTCGG", "sensor-assay potency score (higher = more potent)": -0.903}
{"sequence": "TTCTTGTTCAGCTTCTTGCAGG", "sensor-assay potency score (higher = more potent)": -0.533}
{"sequence": "TTGCCGGTCGCCTTCATCTGGC", "sensor-assay potency score (higher = more potent)": -1.21}
{"biological_target": "GRSF1", "test": "pooled miR-30 sensor sort-seq; sequence = guide strand", "settings": "shRNA"}
{"sequence": "TCGATTACCAATTTCTTCCCTG", "sensor-assay potency score (higher = more potent)": -0.139}
{"sequence": "TATACTTCCACATACCGCTGGC", "sensor-assay potency score (higher = more potent)": -0.174}
{"sequence": "TTCATGTTCTTCAAAGACCATT", "sensor-assay potency score (higher = more potent)": -0.97}
{"sequence": "TAGCAGTAGGAAAAGATGCGAT", "sensor-assay potency score (higher = more potent)": -0.689}
{"sequence": "TTCTTCTAAACAGTCCACTATG", "sensor-assay potency score (higher = more potent)": -0.687}
{"sequence": "TCTGCTTGGAAATATCTCGATG", "sensor-assay potency score (higher = more potent)": -0.758}
{"sequence": "TTCTTCTTCTAAACAGTCCACT", "sensor-assay potency score (higher = more potent)": -0.559}
{"sequence": "ATGTATTCCATTCTCACCGTTG", "sensor-assay potency score (higher = more potent)": -1.12}
{"sequence": "TAAGGCTTTCTGCACATCCTGC", "sensor-assay potency score (higher = more potent)": -0.572}
{"sequence": "TTTCTTCTTCTAAACAGTCCAC", "sensor-assay potency score (higher = more potent)": -0.0512}
{"sequence": "TTATATACTTAGCAGTAGGAAA", "sensor-assay potency score (higher = more potent)": -1.31}
{"sequence": "TTGAGCATCGCTGCAACAGCAT", "sensor-assay potency score (higher = more potent)": -0.486}
